# High-throughput results (PubChem)
# USP10 block – blocks human USP10 ubiquitin-rhodamine cleavage. inhibition, % at 20 µM. hit rate 1.1% among 47,000. purified USP10, Ub-rhodamine fluorescence, 60 min
# USP28 block – blocks human USP28 ubiquitin-rhodamine cleavage; purified USP28, Ub-rhodamine cleavage fluorescence, 30 min; hit rate 3% among 47,000; Q96RU2; inhibition, % at 25 µM
# USP8 block – blocks human USP8 ubiquitin-rhodamine cleavage. hit rate 4.2% among 47,000. P40818. purified USP8, Ub-rhodamine cleavage fluorescence, 30 min. inhibition, % at 20 µM. AID 1645853
# USP30 block – blocks human USP30 ubiquitin-rhodamine cleavage; purified USP30, Ub-rhodamine cleavage fluorescence; hit rate 5.3% among 47,000; AID 1645860; inhibition, % at 25 µM
# Target sequence (Q70CQ3 whole entry, looked up): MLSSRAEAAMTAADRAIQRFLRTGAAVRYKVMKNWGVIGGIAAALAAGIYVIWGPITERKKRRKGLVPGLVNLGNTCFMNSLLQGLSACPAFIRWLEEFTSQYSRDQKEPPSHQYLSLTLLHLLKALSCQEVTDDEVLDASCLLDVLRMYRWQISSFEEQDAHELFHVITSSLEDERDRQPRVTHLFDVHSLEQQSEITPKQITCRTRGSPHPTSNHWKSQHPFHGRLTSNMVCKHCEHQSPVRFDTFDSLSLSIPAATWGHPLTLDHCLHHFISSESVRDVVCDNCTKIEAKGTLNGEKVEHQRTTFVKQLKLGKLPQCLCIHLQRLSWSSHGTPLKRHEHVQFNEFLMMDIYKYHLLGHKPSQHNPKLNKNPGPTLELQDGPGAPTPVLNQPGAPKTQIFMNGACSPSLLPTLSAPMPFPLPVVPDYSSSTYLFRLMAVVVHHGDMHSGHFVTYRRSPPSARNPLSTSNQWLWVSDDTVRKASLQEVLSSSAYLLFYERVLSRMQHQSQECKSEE
# USP17 inh – blocks human USP17 ubiquitin-rhodamine cleavage; hit rate 6.5% among 47,000; AID 1645855; A8MUK1; inhibition, % at 50 µM; purified USP17, Ub-rhodamine cleavage fluorescence, 3 h
# An asterisk follows results filed as active; i = inactive; x = no result shown. Hits are enriched below; roughly 14% of the tested compounds scored in any of these assays. Rule as the data show it: active = inhibition above about 30%; inactive = the rest.
SMILES,USP10 block,USP28 block,USP8 block,USP30 block,USP17 inh
Cc1ccc2[nH]c(=O)c(-c3nc4ccccn4c3NCc3ccccc3)cc2c1,24,-3,1,-11,17
Cc1cc(OCC(=O)Nc2ccccc2F)nc(N2CCCC(C)C2)n1 (centres undefined),6,7,15,47*,18
Cc1ccc(C)c(S(=O)(=O)N2CCC3(CC2)NC(=O)c2ccccc2N3)c1,-3,5,20,20,59*
COc1ccc(C(=O)/C=C\c2cn(CCC(=O)O)nc2-c2ccc(OC)c(OC)c2)cc1,4,9,0,14,-4
Cc1ccc(N2CC(c3nnc(NC(=O)CCc4ccccc4)s3)CC2=O)cc1C (centres undefined),17,-12,-1,0,-11
COc1ccc2c(c1)c1nc(C)sc1n2CCN1CCOCC1,0,3,43*,8,12
O=C(O)CN1C(c2ccccc2)=Nc2ccc(Br)cc2C1c1ccccc1 (centres undefined),0,-1,-6,13,0
CCCC[C@H]1OC(=O)[C@H]2[C@@H]1OC(=O)[C@@H]2C,-4,-6,-4,0,0
Cc1ccc2cc(-c3noc(CCC(=O)NC4CCCC4)n3)c(=O)[nH]c2c1,47*,-5,75*,22,4
Cc1oc(C2CC2)cc1C(=O)N1CCC2(CC1)CC1(CO2)Nc2ccccc2-n2cccc21 (centres undefined),4,17,92*,-5,71*
COCCn1cc(NC(=O)N2CCN(c3ccccc3F)CC2)c2ccccc21,-3,11,54*,0,13
CC1CCN(C(=O)c2c[nH]c3ccc(S(=O)(=O)N(C)c4ccc(F)cc4)cc3c2=O)CC1,1,-8,-30,-18,0
COc1ccc(NS(=O)(=O)c2ccc(/C=C\c3onc(C)c3NC(C)=O)cc2)cc1,1,x,1,x,5
O=c1c2c(ccn1Cc1ccccc1F)ccn2Cc1cccnc1,0,x,2,x,-17
O=C(CSc1nnc2ccccn12)Nc1ccc2[nH]c(=O)[nH]c2c1,-2,-11,1,-123,6
Cn1c(CCN2CCN(c3ccccn3)CC2)nc2cc(NC(=O)c3ccccc3)ccc21,0,-1,7,10,-4
CC1=C(O)C(=O)C(C2=C(O)C(=O)C(C)=C(O)C2=O)=C(O)C1=O,-1,-4,-1,-26,-55
O[C@H]1[C@H](NCc2cccc(C(F)(F)F)c2)[C@@H](c2cncnc2)C[C@H]1O,-5,28,61*,-15,-13
COC(=O)c1ccc(CSc2nc(-c3ccc([N+](=O)[O-])cc3)nc3c2c(=O)n(C)c(=O)n3C)o1,2,6,-11,24,15
C[C@H](NC(=O)Cc1ccccc1F)c1nc2cc(-c3ccccc3F)ncn2n1,40*,37*,39*,64*,42*
Cc1ccc(NC(=O)c2nnn(-c3ccccc3)c2C)c(C)c1,4,-6,5,1,7
CCOc1ccc2c(c1)c(=O)c(C(=O)c1ccc(F)cc1)cn2CC(=O)Nc1ccc(F)cc1,20,x,72*,x,41*
CC(C)NC(=O)c1cc(-c2ccn(C3CCCC3)n2)n2ccccc12,-2,-145,-62,-445,-113
COc1cc(C)c2c(=O)c3c(oc2c1)C(=O)c1c(O)c(OC)cc(O)c1C3=O,-7,35*,-7,-30,71*
COc1ccc(C(=O)COC(=O)/C=C/c2ccc(S(=O)(=O)Nc3cccc(S(N)(=O)=O)c3)cc2)cc1,23,43*,-6,22,10
SMILES,USP10 block,USP28 block,USP8 block,USP30 block,USP17 inh
Cc1ccc(F)cc1NC(=O)CCCc1c[nH]c2ccccc12,1,8,5,-4,-1
O=C(COC(=O)c1ccc2c(=O)n3c(nc2c1)CCCCC3)NC12CC3CC(CC(C3)C1)C2,2,4,6,21,0
Oc1ccccc1-c1nc2ccc(Cl)cn2c1NCCc1ccccc1,7,8,78*,5,15
Cc1cc(C)n(CC(=O)NCc2ccc(F)cc2F)c1-c1nc(C2CC2)no1,2,14,16,33*,31*
O=C(c1cn2ccnc(-c3ccccc3)c2n1)N1CCCCCC1,-2,4,-3,-9,-6
Cc1ccc(C(=O)Nc2c(C(=O)N3CCN(c4ccccc4)CC3)[nH]c3ccccc23)cc1,4,13,0,0,34*
CCc1ccc(NC(=O)N2CC3CN(S(=O)(=O)c4ccccc4)CC(C2)O3)cc1,2,12,0,0,-1
COc1ccccc1NC(=O)CCc1nc(-c2ccccc2)no1,0,13,-6,9,9
Cc1ccc(NC(=O)CC2C(=O)N(Cc3cccnc3)c3nc4ccccc4n32)cc1 (centres undefined),0,-12,0,-3,-10
COc1ccc(C)cc1NC(=O)C1CC(=O)Nc2nc3ccccc3n21 (centres undefined),29,8,29,12,70*
COc1cc([C@@H]2OC(C)(C)C3CC2[C@H](C)[C@@H](O)C3)cc2c1OCCCO2 (some centres undefined),0,12,-10,14,-8
Fc1ccc(-c2[nH]ncc2CN2CCN(c3ccccn3)CC2)cc1,-2,10,1,12,-3
O=C(Nc1cccc(Cl)c1)N1CCN(c2cc(C(F)(F)F)ccn2)CC1,5,-1,3,26,59*
O=C(C1CC1)N1CCC(c2ncncc2-c2ccncc2)CC1,4,-13,-3,-14,-7
O=C(CSc1nc2ncc(Cl)cc2[nH]1)Nc1ccc(OCc2ccccc2)cc1,11,-14,-5,-58,38*
CSc1ncn(-c2nc(N(C)C)nc(N3CCCCCC3)n2)n1,2,26,5,18,5
O=C(NCc1ccc2c(c1)OCO2)c1cc2c(s1)-c1ccccc1OC2,25,27,56*,57*,17
Cc1nc2cc(-c3noc(-c4cccc5[nH]ccc45)n3)ccc2o1,3,42*,55*,5,36*
COc1ccc(-c2nn(-c3ccccc3)cc2/C=C/C(=O)Nc2ccc(C(C)=O)cc2)cc1OC,7,48*,30,84*,55*
CCn1c(CNc2ccc(C)cc2)nnc1SCC(=O)Nc1ccc(C(=O)OC)cc1,0,42*,3,8,24
COc1cccc(Cn2nc3n(C(C)C)c(=O)c4ccc(C(=O)NCC(C)C)cc4n3c2=O)c1,1,15,0,23,33*
Cc1ccc(CNC(=O)Cn2c(C)cc(-c3nnc(C)o3)c2C)cc1,-4,5,-2,7,30*
Cn1c(=O)c(C(=O)CN2CCN(c3ccc(O)cc3)CC2)c(N)n(Cc2ccccc2)c1=O,-1,26,67*,-1,59*
COc1ccc(NS(=O)(=O)c2cc(NC(=O)CCc3ccccc3)ccc2N2CCOCC2)cc1,2,7,0,17,1
